# Measured values as given in a collection of fitness landscapes (doi:10.1126/science.1257360).
# The full ranking holds about 140,000 sequences; the median of “enrichment ratio after two sorts for PhoP signalling” is about 0, and the highest 2% start at about 11. This excerpt belongs to a sample that is enriched for the highest values.
# B1: PhoQ; a variant is named by its letters at X, in order, P23837 (parent)
# chain: MKKLLRLFFPLSLRVRFLLATAAVVLVLSLAYGMVALIGYSVSFDKTTFRLLRGESNLFYTLAKWENNKLHVELPENIDKQSPTMTLIYDENGQLLWAQRDVPWLMKMIQPDWLKSNGFHEIEADVNDTSLLLSGDHSIQQQLQEVREDDDDAEMTHSVAVNVYPATSRMPKLTIVVVDTIPVELKSSYMVWSWFIYVLSANLLLVIPLLWVAAWWSLRPIEALAKEVRELEEHNRELLNPATTRELTSLVRNLNRLLKSERERYDKYRTTLTDLTHSLKTPLXXLQXXLRSLRSEKMSVSDAEPVMLEQISRISQQIGYYLHRASMRGGTLLSRELHPVAPLLDNLTSALNKVYQRKGVNISLDISPEISFVGEQNDFVEVMGNVLDNACKYCLEFVEISARQTDEHLYIVVEDDGPGIPLSKREVIFDRGQRVDTLRPGQGVGLAVAREITEQYEGKIVAGESMLGGARMEVIFGRQHSAPKDE
# Variants of: B1
# Assay: enrichment ratio after two sorts for PhoP signalling (ratio (wild type AVST 3.29)); higher = more functional
# Settings: with PhoP (E. coli)
row,Variant,enrichment ratio
1,YKHD,≤ 0.25
2,TNPV,≤ 0.25
3,YHGA,≤ 0.25
4,TDAQ,13.4
5,KSAQ,≤ 0.25
6,FDAQ,≤ 0.25
7,NSAQ,≤ 0.25
8,TSAQ,19.6
9,LTAQ,≤ 0.25
10,EETH,≤ 0.25
11,DEAP,≤ 0.25
12,LAGN,≤ 0.25
13,GGLE,≤ 0.25
14,MLEW,≤ 0.25
15,TEHS,18.1
16,NEHY,≤ 0.25
17,YYHY,≤ 0.25
18,TEHP,≤ 0.25
19,YYHS,≤ 0.25
20,TEHF,3.55
21,YYHL,≤ 0.25
22,NEHL,≤ 0.25
23,TEHL,12.5
24,NEHS,≤ 0.25
25,TEHY,11.4

row,Variant,enrichment ratio
1,TEHI,14.2
2,PQEA,≤ 0.25
3,YVFQ,≤ 0.25
4,IQHV,≤ 0.25
5,PPCA,≤ 0.25
6,ETDW,≤ 0.25
7,MLTM,4.75
8,MNWM,4.81
9,MNTI,13.1
10,TNRM,≤ 0.25
11,MNTC,≤ 0.25
12,MNTS,≤ 0.25
13,TNCL,0.276
14,TNTM,31.2
15,MNTM,18.9
16,KHVC,≤ 0.25
17,QGRV,≤ 0.25
18,HNCH,≤ 0.25
19,VGDV,≤ 0.25
20,NEGH,≤ 0.25
21,SGDS,≤ 0.25
22,SGKA,≤ 0.25
23,SGIQ,11.9
24,TGMQ,≤ 0.25
25,SGIE,≤ 0.25

row,Variant,enrichment ratio
1,SRIQ,≤ 0.25
2,SGGA,8.12
3,SGHP,≤ 0.25
4,SGMQ,15.4
5,SGSQ,12.9
6,SGGQ,14.9
7,SGGK,≤ 0.25
8,AGYL,4.28
9,QKLN,≤ 0.25
10,QYFC,≤ 0.25
11,SGFQ,2.13
12,EDPV,≤ 0.25
13,PQAT,≤ 0.25
14,NRML,≤ 0.25
15,TEML,28.6
16,TKML,19.2
17,VRML,≤ 0.25
18,MAKL,≤ 0.25
19,MAML,25.7
20,MKML,≤ 0.25
21,HKML,≤ 0.25
22,FAML,6.33
23,MEML,12
24,PTML,≤ 0.25
25,VKML,≤ 0.25

row,Variant,enrichment ratio
1,SWHC,≤ 0.25
2,WHRD,≤ 0.25
3,PISS,≤ 0.25
4,LFSF,≤ 0.25
5,RFYN,≤ 0.25
6,DIQW,≤ 0.25
7,IIYH,≤ 0.25
8,MIWL,3.25
9,MMML,≤ 0.25
10,MIML,14
11,MCML,17.5
12,MIRL,≤ 0.25
13,MTML,4.85
14,KEPP,≤ 0.25
15,HSFC,≤ 0.25
16,TLKM,≤ 0.25
17,CNFF,≤ 0.25
18,QNDV,≤ 0.25
19,MGTH,≤ 0.25
20,HFMM,≤ 0.25
21,MGTM,13.6
22,MGCK,3.89
23,MGTI,12.5
24,MGTS,≤ 0.25
25,MFMM,≤ 0.25

row,Variant,enrichment ratio
1,MGMM,37.6
2,MGAM,14.1
3,MGDH,≤ 0.25
4,MGTC,0.695
5,MGTA,≤ 0.25
6,HMRE,≤ 0.25
7,WQTY,≤ 0.25
8,YKIG,≤ 0.25
9,VGNS,≤ 0.25
10,HWDL,≤ 0.25
11,SSRL,≤ 0.25
12,YEQT,≤ 0.25
13,LCHM,≤ 0.25
14,MVGN,10.6
15,IKTK,≤ 0.25
16,MGWM,21
17,MGGM,9.49
18,MGDM,≤ 0.25
19,LNTF,≤ 0.25
20,NATF,≤ 0.25
21,LLTF,≤ 0.25
22,SITF,11.8
23,SLTF,12.2
24,KYTF,≤ 0.25
25,KATF,≤ 0.25

row,Variant,enrichment ratio
1,SNTF,12.1
2,WLTF,≤ 0.25
3,SSTF,7.3
4,SATF,11.2
5,SRTF,≤ 0.25
6,LNWL,≤ 0.25
7,ERPG,≤ 0.25
8,NYCA,≤ 0.25
9,IDCL,≤ 0.25
10,VING,≤ 0.25
11,WSTV,≤ 0.25
12,NVQL,≤ 0.25
13,KSQL,≤ 0.25
14,TVQL,16.7
15,TSQL,14
16,TMQL,12.8
17,LAQL,≤ 0.25
18,DWQL,≤ 0.25
19,SPQL,≤ 0.25
20,TQQL,11.6
21,HAQL,≤ 0.25
22,MMQL,≤ 0.25
23,NMQL,≤ 0.25
24,NGLW,≤ 0.25
25,YAWN,≤ 0.25

row,Variant,enrichment ratio
1,QRCA,≤ 0.25
2,FANK,≤ 0.25
3,PWMR,≤ 0.25
4,YMPP,≤ 0.25
5,PLMP,≤ 0.25
6,FLRE,≤ 0.25
7,MFVW,≤ 0.25
8,LQNW,≤ 0.25
9,TNQL,12.7
10,LNQL,≤ 0.25
11,KAQL,1.07
12,TLQL,13
13,YAQL,≤ 0.25
14,KLQL,≤ 0.25
15,TKQL,23.2
16,MNQL,≤ 0.25
17,NAQL,≤ 0.25
18,WFHV,≤ 0.25
19,AFMF,≤ 0.25
20,WQHR,≤ 0.25
21,AKRK,≤ 0.25
22,TMEI,17.7
23,NEEV,≤ 0.25
24,KMEI,≤ 0.25
25,KMEC,≤ 0.25

row,Variant,enrichment ratio
1,TMSL,13.1
2,TMEV,25
3,TMFV,0.532
4,NEEC,≤ 0.25
5,KMSL,≤ 0.25
6,TMEC,11.9
7,NMSL,≤ 0.25
8,DMEI,≤ 0.25
9,IVWG,≤ 0.25
10,GKHD,≤ 0.25
11,RMMR,≤ 0.25
12,VNCL,4.33
13,RQDI,≤ 0.25
14,MCGY,≤ 0.25
15,TMEL,15.3
16,TMGL,7.75
17,MMHL,1.34
18,DMHL,≤ 0.25
19,TMHL,11.6
20,TMWL,≤ 0.25
21,HEGR,≤ 0.25
22,IMAF,≤ 0.25
23,LWKN,≤ 0.25
24,VRPW,≤ 0.25
25,HNFA,≤ 0.25

row,Variant,enrichment ratio
1,TPCH,≤ 0.25
2,VYYN,≤ 0.25
3,VLGI,≤ 0.25
4,GLLN,≤ 0.25
5,WLCN,≤ 0.25
6,CLCN,23.2
7,CLLN,≤ 0.25
8,SHLN,2.15
9,SHCN,13.2
10,GLCN,12.8
11,SLCN,11.5
12,THCN,4.64
13,ELCN,≤ 0.25
14,STCN,8.56
15,GLCI,9.01
16,VNQW,≤ 0.25
17,HNQK,≤ 0.25
18,YVDP,≤ 0.25
19,RGYW,≤ 0.25
20,TCKY,≤ 0.25
21,SVNL,≤ 0.25
22,KSCN,≤ 0.25
23,SSLN,6.84
24,SSCN,16.9
25,SILN,8.2

row,Variant,enrichment ratio
1,SICN,20.7
2,KYCN,≤ 0.25
3,FSCN,≤ 0.25
4,SVCN,19.4
5,NSCN,≤ 0.25
6,TSCN,26.6
7,SVLN,7.1
8,KIAC,≤ 0.25
9,GADV,≤ 0.25
10,GNVT,≤ 0.25
11,LQFF,≤ 0.25
12,YIPQ,≤ 0.25
13,LFCN,≤ 0.25
14,RNVA,≤ 0.25
15,IHQN,≤ 0.25
16,VDDC,≤ 0.25
17,DQCK,≤ 0.25
18,LVLE,≤ 0.25
19,VCCN,≤ 0.25
20,SCCN,17.1
21,SQCN,10.1
22,LVPD,≤ 0.25
23,TRFL,≤ 0.25
24,DSSW,≤ 0.25
25,EETG,3.69

row,Variant,enrichment ratio
1,MITR,≤ 0.25
2,SGYI,2.6
3,SGAY,15.2
4,SGDY,≤ 0.25
5,SGWY,≤ 0.25
6,SGGY,22.8
7,SGNY,≤ 0.25
8,MFNP,≤ 0.25
9,RNKF,≤ 0.25
10,GSHF,≤ 0.25
11,GSWI,≤ 0.25
12,KSCF,≤ 0.25
13,GSTI,12.2
14,GSCF,11.5
15,GSLY,7.32
16,MERP,≤ 0.25
17,VWLN,≤ 0.25
18,DNMN,≤ 0.25
19,AALA,7.36
20,ATLA,9.51
21,AALK,12
22,AAMK,35.5
23,ATLK,17
24,YTLK,≤ 0.25
25,KALK,≤ 0.25

row,Variant,enrichment ratio
1,AIMK,≤ 0.25
2,AAAT,≤ 0.25
3,AALT,11.9
4,NALK,≤ 0.25
5,NAMK,≤ 0.25
6,HSVK,≤ 0.25
7,TFLL,3.21
8,PAYK,≤ 0.25
9,PNPY,≤ 0.25
10,GVVL,1.14
11,FWES,≤ 0.25
12,MFHN,≤ 0.25
13,VGKH,≤ 0.25
14,TSAT,11.6
15,KSNS,≤ 0.25
16,TSNT,11.9
17,TSNS,12.8
18,KSAT,≤ 0.25
19,KSNT,≤ 0.25
20,TSNW,≤ 0.25
21,NSAT,≤ 0.25
22,TSNY,8.01
23,GLRK,≤ 0.25
24,FLKG,0.285
25,GCSH,≤ 0.25

row,Variant,enrichment ratio
1,AATM,0.767
2,RWIC,≤ 0.25
3,FLKL,≤ 0.25
4,GNCS,7.94
5,GICS,11.2
6,GICI,7.05
7,GNCN,≤ 0.25
8,GICA,11.2
9,GIVG,10.4
10,GNCA,9.24
11,GICG,15.9
12,GILN,10.6
13,GICN,13.8
14,GNCG,≤ 0.25
15,GICP,≤ 0.25
